Assay results from ChEMBL document CHEMBL4513216, “Probing the Open Global Health Chemical Diversity Library for Multistage-Active Starting Points for Next-Generation Antimalarials” (ACS Infect Dis, 2020).
Among all 69,000 compounds or so, about 8,600 (12%) showed an effect of 50% or more. The sample as a whole holds a higher share of strong results than the screen did.

system: Plasmodium berghei; test: Screen against P. berghei liver stage (PbLuc), transformed with Luciferase, at 10uM; type: functional, HepG2; settings: tested at 10 uM

| SMILES | INHIBITION |
| --- | --- |
| Cc1nn(C)c(C)c1CC(=O)NCc1ccnc(OC2CCCC2)c1 | 25.3% |
| CC(C)N(CCO)C(=O)c1cc(COc2ccc3c(c2)CCCC3)on1 | -15.6% |
| CC(C)Nc1nc(C(=O)Nc2ccccn2)cs1 | -42.1% |
| CC(CNC(=O)Nc1cn[nH]c1)N1CCCC1 (centres undefined) | -21.9% |
| CC(C)(C)C(=O)NS(=O)(=O)c1ccc(C#N)cc1C(F)(F)F | 39.2% |
| CCOc1ccnc(N2CCN(C(=O)c3cnc[nH]3)CC2)n1 | 31.8% |
| Cc1nn(C)cc1-c1nn2c(C(F)(F)F)nnc2s1 | -15.2% |
| O=C(c1cc(=O)[nH]c(=O)[nH]1)N1CCCCC1c1ccc(F)cc1 (centres undefined) | 30.1% |
| COc1ccc(CN2CCC3(CC2)CCN(CCN(C)C)C3=O)cc1 | -17.1% |
| O=C(NCCn1ccnc1)N1CCCN(Cc2cccs2)CC1 | -39.7% |
| O=C(c1cc[nH]n1)N1CCc2ccc(S(=O)(=O)N3CCOCC3)cc2C1 | 26.5% |
| CN(C)c1ncnc2c1CCN(CC1CCCC1)CC2 | 38.1% |
| O=C(c1ccc(Br)s1)N1CCN(Cc2ccc(OC(F)(F)F)cc2)CC1 | 79% |
| O=C1NCCN(CC2CC2)C12CCN(Cc1ccco1)CC2 | 45.5% |
| CC(=O)N1CCCN(S(=O)(=O)c2cc3ccccc3o2)CC1 | 16.6% |
| Cn1ccc(C(=O)N2C[C@H]3CCC[C@@]3(COCc3cccnc3)C2)n1 | 3.69% |
| CN1CCCN(c2nccc(-c3cncnc3C3CCCCC3)n2)CC1 | 50.1% |
| CSCCC(=O)N1CCCN(Cc2cnn(C(C)C)c2)CC1 | 4.71% |
| Cc1cc(C)n(CC2CN(Cc3ccc4c(c3)OCCO4)CCO2)n1 (centres undefined) | 14.3% |
| Cc1cc(C)n(CCN2CCN(C(=O)c3ccc(Br)o3)CC2)n1 | -13.3% |
| CC(C)NC(=O)CN(C)CC(=O)Nc1ccnn1C(C)C1CC1 (centres undefined) | -164% |
| Cc1cnc(-c2nc(O)c3c(n2)CN(C(=O)C2CC2)CC3)cn1 | 9.98% |
| Cc1ccc(-n2ncc(C(=O)N3CCCC3c3cnn(C)c3)c2C)cc1 (centres undefined) | 2.3% |

| SMILES | INHIBITION |
| --- | --- |
| Cn1cccc1C(=O)NC[C@H]1C[C@@H]2CN(C(=O)c3ccco3)C[C@@H]2O1 | 7.7% |
| COc1cc(N(C)Cc2cccc(-n3cccn3)c2)nc(N)n1 | 80% |
| O=C(c1cccc(-n2cccn2)c1)N1CCCOC(CN2CCCC2)C1 (centres undefined) | 13.7% |
| CCN(CC)[C@@H]1CN(Cc2ccc(C)o2)[C@@H]2CCCO[C@H]12 | 63.1% |
| CC(C)C(O)CNC(=O)Nc1cnn(Cc2ccccc2)c1 (centres undefined) | 4.82% |
| CN(C)S(=O)(=O)N1CCC(C)(c2ncc(C(N)=O)s2)CC1 | -7.66% |
| O=C(CC1COCCN1)N1CCC2(CCc3ccccc32)CC1 (centres undefined) | -60.2% |
| CC(=O)N(Cc1ncc(C)o1)C1CCN(Cc2ccccc2C#N)C1 (centres undefined) | 9.64% |
| CN(C)C(C)(C)CNCc1c[nH]nc1-c1cc2ccccc2o1 | 36.9% |
| O=C(Nc1ccccc1)N1CCN(Cc2noc(C3CC3)n2)CC1 | 17.4% |
| Cc1cc(C(F)(F)F)nn1C(C)C(=O)Nc1ccc(Cl)cn1 (centres undefined) | 47.4% |
| Cc1nc(C)c2c(n1)CCN(Cc1nccn1C)CC2 | 45.7% |
| Cc1nnc(CN(C)C2CCN(CCc3ccccn3)CC2)o1 | 21.5% |
| COCC(=O)N1CCC(c2nccnc2Oc2cccnc2C)CC1 | 50.4% |
| COc1ccc(CN2CCCC(N3CCCC3)C2)cc1Cn1cncn1 (centres undefined) | 34.1% |
| Cc1csc2nc3n(c(=O)c12)CCN(Cc1c[nH]cn1)CC3 | 17.1% |
| COc1ccc(C(=O)Nc2cnn(CCN3CCOCC3)c2)c(O)c1 | 29.5% |
| CCCc1ncc(C(=O)c2ccc(OC)cc2)n1C | 0.29% |
| Cc1ccc(CNC(c2ccccc2)c2nccn2C)cc1 (centres undefined) | 33.6% |
| CC(C)[C@@H]1CN(CCCOc2ccc(F)cc2)C[C@H]1NS(C)(=O)=O | 54.5% |
| NC(=O)CC1CCCN(c2cncc(OCc3ccccc3)n2)C1 (centres undefined) | 27.6% |
| CN(C)c1ccc(C(=O)NCc2cccnc2-n2cncn2)cc1F | 52.6% |
| Cc1cccc(CN2C(=O)C[C@@H]3[C@@H]2CCN3Cc2ccsc2)n1 | 46.9% |

| SMILES | INHIBITION |
| --- | --- |
| O=C(NCCC1CCCCO1)c1cc(COc2cncc(Cl)c2)on1 (centres undefined) | 59.3% |
| c1ccc(OCc2nnc3n2CCN(Cc2ccco2)C3)nc1 | 24.9% |
| CN(C)C(=O)c1ccc(-c2cccc3c2CCNC3)cc1 | 33.9% |
| CCn1cc(C(=O)N2CCCC(c3[nH]ncc3S(C)(=O)=O)C2)cn1 (centres undefined) | 16.9% |
| CCc1nc(C2CCCN(C(=O)c3ccncc3)C2)no1 (centres undefined) | -61.4% |
| CCCc1n[nH]c(C2CN(CCCS(=O)(=O)N(C)C)CCO2)n1 (centres undefined) | -21.7% |
| Cc1ccnc(NC(=O)c2[nH]nc(C(C)C)c2Br)c1 | 65% |
| CC(C(=O)Nc1ccc(N2CCCCC2)nc1)n1cncn1 (centres undefined) | 28.8% |
| O=S(=O)(c1ccccc1N1CC(n2cccn2)C1)C(F)(F)F | 43.5% |
| Cc1nc(Cn2c3c(ccc2=O)CCN(CC2CC2)CC3)cs1 | -8.85% |
| CCNc1cc2c(nn1)CCN(C(=O)c1cc3cc(C)ccc3o1)C2 | 68.8% |
| Cc1ccc(S(=O)(=O)N2C[C@H]3C[C@H](NC(=O)c4ccccn4)[C@H]3C2)cc1 | 92.9% |
| Cn1cc(CN2CC[C@]3(C[C@H](OCc4ccccn4)CO3)C2)cn1 | 69.6% |
| Cc1ccc2ncnc(N3CCOCC3c3c(C)nn(C)c3C)c2c1 (centres undefined) | 30% |
| CN(C)c1ncc(I)c(C2CCCN2C)n1 (centres undefined) | -54.1% |
| Cn1nc(C(=O)NC2CC(C)(C)NC(C)(C)C2)cc1NC(=O)C1CC1 | 21.8% |
| CCc1nc(C)c(CN2CCOC(CCCC(C)C)C2)[nH]1 (centres undefined) | 68.9% |
| O=c1n(CCNCc2ccc3ccccc3c2)nc2ccccn12 | -23.4% |
| O=C(CS(=O)(=O)c1ccccn1)NC1CCCc2ccccc21 (centres undefined) | -17.8% |
| COc1cc(N2CC[C@@H]3O[C@@H](c4ccnc(C)n4)C[C@H]3C2)ncn1 | 45.8% |
| CCc1nnc(CN2CCC(c3nc4cc(Cl)ccc4o3)CC2)o1 | 33.8% |
| CS(=O)(=O)N1C[C@H]2CC[C@@H](C1)N(Cc1cscn1)C2=O | 13.5% |
| O=C(CCn1ncc2ccccc21)N1CCCC(Cc2cccnc2)C1 (centres undefined) | 53% |
